The values below come from publication PMC7862700, “An all-to-all approach to the identification of sequence-specific readers for epigenetic DNA modifications on cytosine”.

Holding throughout (test): DAPPL (digital affinity profiling via proximity ligation, sequencing); 10 mM Tris-HCl pH 7.5, 50 mM NaCl, 1 mM DTT, 4% glycerol, room temperature, 30 min; GST-TFs on glutathione beads, 16-mer random dsDNA library, 0.1% formaldehyde crosslink after washing; high values mean tight binding
The target of assay [1] is T1, FEV (Homo sapiens, UniProt Q99581 1-238).
T1 sequence: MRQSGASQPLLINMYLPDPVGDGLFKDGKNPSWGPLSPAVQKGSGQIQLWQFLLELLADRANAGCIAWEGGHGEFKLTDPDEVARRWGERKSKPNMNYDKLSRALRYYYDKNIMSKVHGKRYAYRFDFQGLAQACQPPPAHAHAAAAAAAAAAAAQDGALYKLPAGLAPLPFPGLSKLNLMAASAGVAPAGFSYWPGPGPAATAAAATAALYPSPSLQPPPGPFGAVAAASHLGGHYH
To be noted: protein: recombinant; tags: N-terminal GST; dsDNA, one strand shown. In short, it runs like this: (§1)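 Human transcription factors carrying a GST fusion were produced in yeast, bound to glutathione beads, tagged with DNA barcodes and pooled together with a tag-only sample. Each pool was held with 200 nmole of a random double-stranded 16-mer DNA library in Tris/NaCl/DTT/glycerol buffer for 30 min at room temperature, then washed, crosslinked in 0.1% formaldehyde, proximity-ligated with BsaI/T4 ligase (1 h, 37 °C), PCR-amplified and sequenced on an Illumina NextSeq500. Binding signal is the read frequency of each hexamer for a given factor divided by its frequency in the tag-only sample.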

In assay [2] the target is ETV5 (Homo sapiens, UniProt P41161 1-510). The conditions noted are these: protein: recombinant; tags: N-terminal GST; dsDNA, one strand shown. In short, it runs like this: as §1
Assay [3] has as its target HSF1 (Homo sapiens, UniProt Q00613 1-529). To be noted: protein: recombinant; tags: N-terminal GST; chain copies: 3; dsDNA, one strand shown. The procedure, abridged: as §1
The target of assay [4] is T2, SPIC (Homo sapiens, UniProt Q8N5J4 1-248).
T2 sequence: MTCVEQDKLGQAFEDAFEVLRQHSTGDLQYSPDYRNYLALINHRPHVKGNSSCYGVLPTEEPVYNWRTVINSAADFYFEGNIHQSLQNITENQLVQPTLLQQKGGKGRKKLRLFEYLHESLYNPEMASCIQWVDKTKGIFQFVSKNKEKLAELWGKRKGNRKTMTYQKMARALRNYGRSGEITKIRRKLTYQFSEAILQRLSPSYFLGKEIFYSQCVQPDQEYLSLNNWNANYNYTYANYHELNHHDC
To be noted: protein: recombinant; tags: N-terminal GST; dsDNA, one strand shown. In short, it runs like this:
as §1

The target of assay [5] is ELF4 (Homo sapiens, UniProt Q99607 1-663). To be noted: protein: recombinant; tags: N-terminal GST; dsDNA, one strand shown. The procedure, abridged:
as §1

Assay [6] has as its target T3, ELK4 (Homo sapiens, UniProt P28324-2 1-405).
T3 sequence: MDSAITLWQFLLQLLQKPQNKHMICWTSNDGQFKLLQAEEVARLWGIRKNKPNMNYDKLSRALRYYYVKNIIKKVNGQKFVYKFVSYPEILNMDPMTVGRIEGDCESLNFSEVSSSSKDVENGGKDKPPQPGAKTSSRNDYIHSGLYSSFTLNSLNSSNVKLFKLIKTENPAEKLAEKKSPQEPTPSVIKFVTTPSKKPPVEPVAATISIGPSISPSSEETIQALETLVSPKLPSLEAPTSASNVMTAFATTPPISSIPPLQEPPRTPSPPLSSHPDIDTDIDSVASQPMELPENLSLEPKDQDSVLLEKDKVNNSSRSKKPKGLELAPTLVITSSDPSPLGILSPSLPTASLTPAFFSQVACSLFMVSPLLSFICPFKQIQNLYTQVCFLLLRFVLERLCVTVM
To be noted: protein: recombinant; tags: N-terminal GST; dsDNA, one strand shown. The procedure, abridged:
as §1

Assay [7] has as its target T4, ETV2 (Homo sapiens, UniProt O00321 1-342).
T4 sequence: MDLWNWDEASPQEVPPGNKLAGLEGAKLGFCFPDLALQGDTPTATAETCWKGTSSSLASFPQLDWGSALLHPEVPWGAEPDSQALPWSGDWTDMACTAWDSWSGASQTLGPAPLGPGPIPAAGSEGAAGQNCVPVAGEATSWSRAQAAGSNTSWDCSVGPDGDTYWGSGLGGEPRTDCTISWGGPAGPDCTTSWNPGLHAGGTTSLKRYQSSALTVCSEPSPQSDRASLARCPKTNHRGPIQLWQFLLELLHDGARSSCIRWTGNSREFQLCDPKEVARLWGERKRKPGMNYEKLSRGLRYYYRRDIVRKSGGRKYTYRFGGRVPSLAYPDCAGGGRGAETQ
To be noted: protein: recombinant; tags: N-terminal GST; dsDNA, one strand shown. In short, it runs like this: as §1

In assay [8] the target is T5, ELF3 (Homo sapiens, UniProt P78545 1-371).
T5 sequence: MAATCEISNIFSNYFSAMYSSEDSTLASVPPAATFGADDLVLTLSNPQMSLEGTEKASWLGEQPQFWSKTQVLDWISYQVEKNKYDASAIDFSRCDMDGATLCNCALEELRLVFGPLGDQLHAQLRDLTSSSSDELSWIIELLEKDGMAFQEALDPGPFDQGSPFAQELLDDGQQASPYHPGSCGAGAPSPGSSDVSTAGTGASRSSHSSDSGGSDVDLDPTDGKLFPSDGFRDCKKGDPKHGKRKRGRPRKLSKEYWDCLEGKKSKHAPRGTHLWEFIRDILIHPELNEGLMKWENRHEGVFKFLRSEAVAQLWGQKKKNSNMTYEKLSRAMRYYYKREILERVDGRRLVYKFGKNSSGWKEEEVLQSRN
To be noted: protein: recombinant; tags: N-terminal GST; dsDNA, one strand shown. In short, it runs like this:
as §1

Assay [9] concerns the target CRX (Homo sapiens, UniProt O43186 1-299). The conditions noted are these: protein: recombinant; tags: N-terminal GST; dsDNA, one strand shown. In short, it runs like this:
as §1

Assay [10] concerns the target ETV1 (Homo sapiens, UniProt P50549 1-477). The conditions noted are these: protein: recombinant; tags: N-terminal GST; dsDNA, one strand shown. The procedure, abridged:
as §1

Assay [11] deals with T6, ERF (Homo sapiens, UniProt P50548 1-548).
T6 sequence: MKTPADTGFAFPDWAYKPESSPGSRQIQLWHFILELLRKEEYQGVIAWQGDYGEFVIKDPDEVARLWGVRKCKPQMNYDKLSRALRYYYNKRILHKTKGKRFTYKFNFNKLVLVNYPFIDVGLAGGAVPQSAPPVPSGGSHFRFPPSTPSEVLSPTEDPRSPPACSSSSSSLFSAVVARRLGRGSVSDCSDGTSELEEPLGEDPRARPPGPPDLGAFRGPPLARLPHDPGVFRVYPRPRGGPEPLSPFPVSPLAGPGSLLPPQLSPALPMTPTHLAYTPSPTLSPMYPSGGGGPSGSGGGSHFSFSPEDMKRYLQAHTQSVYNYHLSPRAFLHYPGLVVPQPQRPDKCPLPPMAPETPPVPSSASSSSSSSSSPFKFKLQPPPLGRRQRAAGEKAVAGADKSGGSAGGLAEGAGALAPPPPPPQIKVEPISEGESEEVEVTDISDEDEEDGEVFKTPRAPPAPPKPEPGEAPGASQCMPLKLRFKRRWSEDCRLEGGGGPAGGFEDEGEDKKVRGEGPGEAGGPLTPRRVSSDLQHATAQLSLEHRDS
To be noted: protein: recombinant; tags: N-terminal GST; dsDNA, one strand shown. The procedure, abridged:
as §1

Assay [12] addresses T7, ETV3L (Homo sapiens, UniProt Q6ZN32 1-361).
T7 sequence: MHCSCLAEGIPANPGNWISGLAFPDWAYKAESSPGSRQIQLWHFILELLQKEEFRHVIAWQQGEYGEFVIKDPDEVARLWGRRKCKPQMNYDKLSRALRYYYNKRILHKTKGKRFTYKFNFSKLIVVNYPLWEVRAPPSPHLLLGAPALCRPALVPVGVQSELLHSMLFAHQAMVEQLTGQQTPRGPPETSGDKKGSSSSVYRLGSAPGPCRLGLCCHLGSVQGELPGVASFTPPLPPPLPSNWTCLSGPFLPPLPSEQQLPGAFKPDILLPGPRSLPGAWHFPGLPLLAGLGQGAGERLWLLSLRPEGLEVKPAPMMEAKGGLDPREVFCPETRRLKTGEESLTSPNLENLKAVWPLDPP
To be noted: protein: recombinant; tags: N-terminal GST; dsDNA, one strand shown. In short, it runs like this: as §1

In assay [13] the target is T8, ETS2 (Homo sapiens, UniProt P15036 1-469).
T8 sequence: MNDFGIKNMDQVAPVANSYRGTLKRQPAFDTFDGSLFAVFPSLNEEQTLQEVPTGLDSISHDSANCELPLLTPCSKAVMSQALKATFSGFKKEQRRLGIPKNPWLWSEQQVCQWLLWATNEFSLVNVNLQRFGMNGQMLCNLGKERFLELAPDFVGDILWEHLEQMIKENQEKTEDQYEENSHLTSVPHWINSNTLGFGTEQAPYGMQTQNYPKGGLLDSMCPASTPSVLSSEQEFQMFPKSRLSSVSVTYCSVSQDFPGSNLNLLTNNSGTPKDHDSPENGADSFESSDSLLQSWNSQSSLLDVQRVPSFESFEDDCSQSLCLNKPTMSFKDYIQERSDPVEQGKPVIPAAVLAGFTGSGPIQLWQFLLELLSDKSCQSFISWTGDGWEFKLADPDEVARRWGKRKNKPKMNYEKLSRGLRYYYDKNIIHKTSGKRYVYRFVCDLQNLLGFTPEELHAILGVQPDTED
To be noted: protein: recombinant; tags: N-terminal GST; dsDNA, one strand shown. In short, it runs like this: as §1

Assay [14] deals with T9, SPDEF (Homo sapiens, UniProt O95238 1-335).
T9 sequence: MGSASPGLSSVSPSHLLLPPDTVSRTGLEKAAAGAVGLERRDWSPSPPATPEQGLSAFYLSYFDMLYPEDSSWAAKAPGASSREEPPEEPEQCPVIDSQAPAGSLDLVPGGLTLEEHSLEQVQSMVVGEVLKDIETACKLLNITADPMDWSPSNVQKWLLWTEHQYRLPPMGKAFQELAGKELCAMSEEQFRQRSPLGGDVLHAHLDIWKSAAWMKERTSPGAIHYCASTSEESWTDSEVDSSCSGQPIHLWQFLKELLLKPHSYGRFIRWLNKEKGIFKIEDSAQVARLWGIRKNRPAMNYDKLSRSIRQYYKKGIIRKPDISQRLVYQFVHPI
To be noted: protein: recombinant; tags: N-terminal GST; dsDNA, one strand shown. In short, it runs like this:
as §1

For assay [15], the target named is T10, ETV7 (Homo sapiens, UniProt Q9Y603 1-341).
T10 sequence: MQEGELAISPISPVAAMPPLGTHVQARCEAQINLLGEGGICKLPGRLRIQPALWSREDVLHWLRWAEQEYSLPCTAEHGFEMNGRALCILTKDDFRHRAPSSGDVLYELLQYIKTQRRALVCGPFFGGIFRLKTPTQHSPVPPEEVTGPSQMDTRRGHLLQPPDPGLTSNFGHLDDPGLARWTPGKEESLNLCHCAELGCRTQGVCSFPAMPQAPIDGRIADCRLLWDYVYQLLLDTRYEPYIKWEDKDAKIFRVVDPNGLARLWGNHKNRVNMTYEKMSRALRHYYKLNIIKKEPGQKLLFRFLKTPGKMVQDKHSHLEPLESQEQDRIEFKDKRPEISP
To be noted: protein: recombinant; tags: N-terminal GST; dsDNA, one strand shown. In short, it runs like this: as §1

Assay [16] has as its target T11, ELF5 (Homo sapiens, UniProt Q9UKW6-2 1-255).
T11 sequence: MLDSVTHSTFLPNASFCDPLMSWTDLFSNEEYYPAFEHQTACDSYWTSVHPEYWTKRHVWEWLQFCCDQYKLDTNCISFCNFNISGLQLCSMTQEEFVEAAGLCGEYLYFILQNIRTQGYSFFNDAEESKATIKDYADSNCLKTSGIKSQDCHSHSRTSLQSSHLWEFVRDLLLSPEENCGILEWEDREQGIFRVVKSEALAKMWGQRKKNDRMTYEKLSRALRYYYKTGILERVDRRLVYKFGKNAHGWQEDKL
The conditions noted are these: protein: recombinant; tags: N-terminal GST; dsDNA, one strand shown. In short, it runs like this: as §1

The target of assay [17] is T12, ETV3 (Homo sapiens, UniProt P41162-2 1-143).
T12 sequence: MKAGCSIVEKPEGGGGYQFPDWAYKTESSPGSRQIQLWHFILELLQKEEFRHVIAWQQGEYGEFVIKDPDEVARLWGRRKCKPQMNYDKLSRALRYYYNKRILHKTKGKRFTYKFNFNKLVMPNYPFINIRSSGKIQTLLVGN
To be noted: protein: recombinant; tags: N-terminal GST; dsDNA, one strand shown. The procedure, abridged: as §1

The target of assay [18] is ETV6 (Homo sapiens, UniProt P41212 1-452). The conditions noted are these: protein: recombinant; tags: N-terminal GST; dsDNA, one strand shown. The procedure, abridged:
as §1

Chain of ETV1 (P50549 whole entry): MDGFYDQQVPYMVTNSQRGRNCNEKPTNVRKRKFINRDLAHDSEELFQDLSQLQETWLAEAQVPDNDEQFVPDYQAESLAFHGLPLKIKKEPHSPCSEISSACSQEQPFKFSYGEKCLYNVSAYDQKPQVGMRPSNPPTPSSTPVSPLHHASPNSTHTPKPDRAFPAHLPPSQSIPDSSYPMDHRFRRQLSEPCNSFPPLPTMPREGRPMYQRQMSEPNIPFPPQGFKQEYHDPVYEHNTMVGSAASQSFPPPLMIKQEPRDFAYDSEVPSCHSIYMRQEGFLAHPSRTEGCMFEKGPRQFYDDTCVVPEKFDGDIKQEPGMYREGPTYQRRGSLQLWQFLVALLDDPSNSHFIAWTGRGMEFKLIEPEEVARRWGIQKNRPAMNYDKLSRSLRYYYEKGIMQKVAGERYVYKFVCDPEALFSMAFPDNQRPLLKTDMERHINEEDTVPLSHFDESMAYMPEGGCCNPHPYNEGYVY
Chain of ETV6 (P41212 whole entry): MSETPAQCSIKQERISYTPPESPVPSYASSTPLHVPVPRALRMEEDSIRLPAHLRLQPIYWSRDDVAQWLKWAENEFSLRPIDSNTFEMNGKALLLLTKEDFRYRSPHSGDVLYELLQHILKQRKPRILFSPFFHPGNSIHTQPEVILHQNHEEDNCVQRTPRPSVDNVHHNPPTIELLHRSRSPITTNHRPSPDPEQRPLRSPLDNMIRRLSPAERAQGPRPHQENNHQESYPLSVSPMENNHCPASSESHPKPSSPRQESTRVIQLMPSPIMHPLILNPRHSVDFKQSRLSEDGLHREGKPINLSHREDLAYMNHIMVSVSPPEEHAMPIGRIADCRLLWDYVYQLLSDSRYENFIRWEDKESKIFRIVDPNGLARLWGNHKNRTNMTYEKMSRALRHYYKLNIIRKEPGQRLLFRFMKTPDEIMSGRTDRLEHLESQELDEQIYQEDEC
Chain of ELF4 (Q99607 whole entry): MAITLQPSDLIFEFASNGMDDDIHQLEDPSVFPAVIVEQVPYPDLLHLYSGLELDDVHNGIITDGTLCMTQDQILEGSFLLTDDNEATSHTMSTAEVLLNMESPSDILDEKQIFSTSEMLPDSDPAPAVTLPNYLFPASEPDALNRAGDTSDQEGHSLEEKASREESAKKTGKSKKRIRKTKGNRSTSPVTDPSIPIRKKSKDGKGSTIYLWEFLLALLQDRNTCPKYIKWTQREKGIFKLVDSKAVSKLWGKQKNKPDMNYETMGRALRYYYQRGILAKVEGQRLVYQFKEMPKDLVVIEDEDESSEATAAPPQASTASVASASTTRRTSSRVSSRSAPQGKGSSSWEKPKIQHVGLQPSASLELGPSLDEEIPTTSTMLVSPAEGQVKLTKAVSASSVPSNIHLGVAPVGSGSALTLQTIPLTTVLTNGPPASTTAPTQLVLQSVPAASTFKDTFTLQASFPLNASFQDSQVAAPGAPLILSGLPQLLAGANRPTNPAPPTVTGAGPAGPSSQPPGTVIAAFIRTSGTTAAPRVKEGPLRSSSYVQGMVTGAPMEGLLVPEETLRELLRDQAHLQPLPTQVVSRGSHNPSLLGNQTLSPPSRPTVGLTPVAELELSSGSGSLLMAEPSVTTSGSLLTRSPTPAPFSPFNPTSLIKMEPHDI
Chain of CRX (O43186 whole entry): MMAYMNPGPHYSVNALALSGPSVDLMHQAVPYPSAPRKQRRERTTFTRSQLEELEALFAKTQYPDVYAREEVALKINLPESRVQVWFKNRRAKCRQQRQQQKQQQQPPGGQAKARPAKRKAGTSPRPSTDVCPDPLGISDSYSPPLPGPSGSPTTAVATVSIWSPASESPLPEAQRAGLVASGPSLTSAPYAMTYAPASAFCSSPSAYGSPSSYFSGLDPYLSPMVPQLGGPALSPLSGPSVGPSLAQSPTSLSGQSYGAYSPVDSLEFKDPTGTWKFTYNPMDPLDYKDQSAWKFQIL
Chain of ETV5 (P41161 whole entry): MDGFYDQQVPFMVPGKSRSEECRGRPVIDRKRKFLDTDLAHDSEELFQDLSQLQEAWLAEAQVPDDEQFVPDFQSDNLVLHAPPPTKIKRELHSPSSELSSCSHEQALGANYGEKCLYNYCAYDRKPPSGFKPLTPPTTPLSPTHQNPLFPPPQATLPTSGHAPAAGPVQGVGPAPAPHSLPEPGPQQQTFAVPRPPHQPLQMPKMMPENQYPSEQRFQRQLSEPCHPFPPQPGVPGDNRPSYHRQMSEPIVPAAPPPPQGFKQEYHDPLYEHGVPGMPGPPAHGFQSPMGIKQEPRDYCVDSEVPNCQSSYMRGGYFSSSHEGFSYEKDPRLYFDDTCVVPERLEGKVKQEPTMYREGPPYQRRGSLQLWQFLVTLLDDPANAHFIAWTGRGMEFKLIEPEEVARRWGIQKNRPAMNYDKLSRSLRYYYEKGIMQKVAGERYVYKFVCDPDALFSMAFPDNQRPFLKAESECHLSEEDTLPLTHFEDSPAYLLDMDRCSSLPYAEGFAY
Chain of HSF1 (Q00613 whole entry): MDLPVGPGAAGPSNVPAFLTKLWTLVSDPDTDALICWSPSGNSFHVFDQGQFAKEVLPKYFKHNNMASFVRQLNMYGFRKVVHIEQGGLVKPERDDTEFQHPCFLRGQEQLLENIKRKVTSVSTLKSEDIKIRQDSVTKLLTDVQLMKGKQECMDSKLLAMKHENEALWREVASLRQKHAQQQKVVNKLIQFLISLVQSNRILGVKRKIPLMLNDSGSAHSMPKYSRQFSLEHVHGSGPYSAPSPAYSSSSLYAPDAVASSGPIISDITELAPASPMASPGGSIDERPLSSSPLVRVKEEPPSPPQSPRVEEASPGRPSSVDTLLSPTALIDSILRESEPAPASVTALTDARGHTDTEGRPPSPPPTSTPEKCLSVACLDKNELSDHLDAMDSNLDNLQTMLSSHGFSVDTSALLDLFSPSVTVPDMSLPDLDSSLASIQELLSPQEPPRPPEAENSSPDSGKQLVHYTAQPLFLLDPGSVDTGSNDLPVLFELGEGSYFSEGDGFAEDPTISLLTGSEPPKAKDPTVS

As to ACGTCT, the binding signal was 1.13 fold enrichment (6-mer frequency, TF over GST control) in assay [1]; 1.12 fold enrichment (6-mer frequency, TF over GST control) in assay [2]; 1.21 fold enrichment (6-mer frequency, TF over GST control) in assay [3]; 1.17 fold enrichment (6-mer frequency, TF over GST control) in [4]; 1.28 fold enrichment (6-mer frequency, TF over GST control) in [5]; 1.12 fold enrichment (6-mer frequency, TF over GST control) in [6]. For the same sequence, the binding signal in [7] is 1.18 fold enrichment (6-mer frequency, TF over GST control); in assay [8], 1 fold enrichment (6-mer frequency, TF over GST control); in assay [9], 1.09 fold enrichment (6-mer frequency, TF over GST control); in [10], 1.14 fold enrichment (6-mer frequency, TF over GST control); in assay [11] it was 1.12 fold enrichment (6-mer frequency, TF over GST control); in [12], 1.29 fold enrichment (6-mer frequency, TF over GST control). Also, the binding signal is 1.26 fold enrichment (6-mer frequency, TF over GST control) in assay [13]; 1.12 fold enrichment (6-mer frequency, TF over GST control) in assay [14]; 1.29 fold enrichment (6-mer frequency, TF over GST control) in [15]; 1.09 fold enrichment (6-mer frequency, TF over GST control) in assay [16]; 1.17 fold enrichment (6-mer frequency, TF over GST control) in assay [17]; 1.19 fold enrichment (6-mer frequency, TF over GST control) in assay [18].
